Out of some 340,000 compounds screened, about 6,900 (2%) were called active. Only a selection was taken, and actives are over-represented in it overall. A number with no mark means an inactive call. No stated cut-off is given here; in the data, active means inhibition above about 30%; inactive means below that, where a call was filed.
The molecules below were run against D(2) dopamine receptor (Homo sapiens) (UniProt P14416) (assay: HTS Assay for Allosteric Antagonists of the Human D2 Dopamine Receptor: Primary Screen for Antagonists). Conditions: HEK293 TREx D2 cells, calcium flux, dopamine EC80; at 10 µM; stronger effect = higher value.
Chain of D(2) dopamine receptor (Homo sapiens) (P14416 whole entry, looked up): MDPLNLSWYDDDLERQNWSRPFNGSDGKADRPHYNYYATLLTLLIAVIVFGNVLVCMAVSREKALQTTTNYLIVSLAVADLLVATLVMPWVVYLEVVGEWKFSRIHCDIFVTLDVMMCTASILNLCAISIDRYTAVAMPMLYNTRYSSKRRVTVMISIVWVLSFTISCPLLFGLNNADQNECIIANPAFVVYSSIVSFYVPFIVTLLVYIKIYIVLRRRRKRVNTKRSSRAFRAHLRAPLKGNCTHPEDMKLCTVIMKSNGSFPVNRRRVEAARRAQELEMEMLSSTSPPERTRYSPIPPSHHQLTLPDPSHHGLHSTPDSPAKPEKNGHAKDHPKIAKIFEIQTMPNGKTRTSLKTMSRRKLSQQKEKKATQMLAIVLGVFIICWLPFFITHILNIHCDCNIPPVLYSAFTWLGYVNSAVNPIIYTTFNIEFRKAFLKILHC
Outline: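 Read-out: kinetic calcium fluorescence (1 cycle/s) in inducible HEK293 T-REx D2 cells after an EC80 dopamine addition that followed 180 s compound preincubation. Loss of the dopamine response indicates antagonism.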
Further: 0% is about no effect.

**Q.** With N#Cc1ccc(C(c2nnnn2CCc2ccccc2)N2CCCCCC2)cc1 (configuration not stated) as the molecule, how does the inhibition read?
**A.** -12.6%

**Q.** Which inhibition does the source give for CCOc1cccc2cc(C(=O)OCC(=O)Nc3c(C)cccc3CC)c(=O)oc12 here?
**A.** 17.6%

**Q.** For CC(C)N(C(=O)CN1CCN(S(=O)(=O)c2ccc(Br)s2)CC1)C(C)C, which inhibition is on record?
**A.** -1.58%

**Q.** With Cc1c(C(=O)OCC(=O)N2CCCC2=O)oc2ccccc12 as the molecule, how does the inhibition read?
**A.** 10.7%

**Q.** How did the inhibition turn out when COc1ccc(CNC(=O)c2ccc(NS(=O)(=O)c3ccc4[nH]c(=O)[nH]c4c3)cc2)cc1OC was run?
**A.** -22.9%

**Q.** How did the inhibition turn out when Nc1c(C(=O)OCC(=O)Nc2ccc(OC(F)F)cc2)[nH]c(=O)[nH]c1=O was run?
**A.** 0.0124%

**Q.** How did the inhibition turn out when COc1cccc2c(=O)n(CC(=O)N3CCCCCC3)ccc12 was run?
**A.** 5.43%

**Q.** With Cc1ccc(N2CC(C(=O)Nc3cc(Cl)ccc3-n3cncn3)CC2=O)cc1 (configuration not stated) as the molecule, how does the inhibition read?
**A.** -16.3%

**Q.** Which inhibition does the source give for O=C(Cn1c(=O)sc2ccccc21)Nc1ccc2c(c1)OCCO2 here?
**A.** -10.2%

**Q.** With CN(C)S(=O)(=O)c1ccc(Cl)c(NC(=O)COC(=O)CC(NC(N)=O)c2ccc(Cl)cc2)c1 (configuration not stated) as the molecule, how does the inhibition read?
**A.** 8.54%

**Q.** How did the inhibition turn out when COc1ccc(N(CC(=O)N/N=C/c2cccc3c2OCCO3)S(=O)(=O)c2ccc(NC(C)=O)cc2)cc1 was run?
**A.** 44.5% (active)

**Q.** How did the inhibition turn out when O=C(Nc1ccccc1)c1nnsc1S(=O)(=O)c1ccc(Cl)cc1 was run?
**A.** 35.7% (active)

**Q.** For CC(C)Cn1c(N2CCN(C(=O)/C=C/c3ccccc3)CC2)nc2ccccc21, which inhibition is on record?
**A.** -10.5%

**Q.** Which inhibition does the source give for COc1ccccc1C(=O)NC(CCSC)C(=O)N1CCN(C(C)=O)CC1 (configuration not stated) here?
**A.** 17.9%

**Q.** CCN(CC)C(=O)CN(c1cccc([N+](=O)[O-])c1)S(=O)(=O)c1ccccc1 was tested. Which inhibition did it give?
**A.** -8.71%

**Q.** Which inhibition does the source give for CCCCC(CCC(=O)Nc1ccc(C(=O)OCC)cc1)C(=O)O (configuration not stated) here?
**A.** 4.1%

**Q.** For Cc1ccc(NC(=S)N(Cc2ccco2)C(C)c2cccs2)cc1 (configuration not stated), which inhibition is on record?
**A.** -6.52%

**Q.** How did the inhibition turn out when CC(C)C[C@H](NC(=O)Nc1cccc(C(F)(F)F)c1)C(=O)O was run?
**A.** 7.87%

**Q.** For CC(=O)Nc1ccc(-c2csc(NC(=O)Nc3ccccc3)n2)cc1, which inhibition is on record?
**A.** 0.929%

**Q.** How did the inhibition turn out when COc1ccc(NC(=S)Nc2ccccc2Cl)cn1 was run?
**A.** 40.5% (active)

**Q.** O=C(COC(=O)C1CCCCC1)Nc1ccc([N+](=O)[O-])cc1 was tested. Which inhibition did it give?
**A.** 35.3% (active)

**Q.** Cc1ccc2nc(NC(=O)CSc3nc(=O)n(CCCN(C)C)c4c3CCC4)sc2c1 was tested. Which inhibition did it give?
**A.** 7.56%

**Q.** How did the inhibition turn out when Cc1ccc(OCCC(=O)Nc2ccc(S(=O)(=O)Nc3nccs3)cc2)cc1 was run?
**A.** 23.7%

**Q.** With COC(=O)c1ccc(CN2CCC(CO)(Cc3ccc(OC)cc3)CC2)cc1 as the molecule, how does the inhibition read?
**A.** 63.2% (active)

**Q.** COc1ccc(CCC(=O)N2CCN(S(=O)(=O)c3ccc(OC)cc3)CC2)cc1 was tested. Which inhibition did it give?
**A.** -16.3%

**Q.** With O=C(c1ccccc1)c1ccc(OCC(O)CN2CCCC2)cc1 (configuration not stated) as the molecule, how does the inhibition read?
**A.** 71.8% (active)

**Q.** CN(C)CCNC(=O)Cc1ccc([N+](=O)[O-])cc1 was tested. Which inhibition did it give?
**A.** -7.39%

**Q.** For CCN(CC)S(=O)(=O)c1ccc(CNC(=O)CN2C(=O)NC3(CCc4ccccc43)C2=O)cc1 (configuration not stated), which inhibition is on record?
**A.** -6.28%

**Q.** With COc1cccc(-n2c(Cc3cc(=O)[nH]c(=O)[nH]3)nnc2SCC(=O)Nc2ccccc2)c1 as the molecule, how does the inhibition read?
**A.** -4.57%

**Q.** With COc1ccc2cc1Oc1ccc(cc1)C[C@H]1c3cc(c(OC)cc3CCN1C)Oc1c(O)c(OC)cc3c1[C@H](C2)N(C)CC3 as the molecule, how does the inhibition read?
**A.** -8.18%

**Q.** With S=C(NCCc1ccccc1)NCc1ccccc1Cl as the molecule, how does the inhibition read?
**A.** -2.45%

**Q.** With OCCNCCCCOc1ccccc1F as the molecule, how does the inhibition read?
**A.** 4.36%

**Q.** CC(C)(COC(=O)Nc1ccccc1)COC(=O)Nc1ccccc1 was tested. Which inhibition did it give?
**A.** -9.72%

**Q.** How did the inhibition turn out when O=C(CSc1nnc(N2CCOCC2)n1-c1cccc(F)c1)N1CCN(c2ccccn2)CC1 was run?
**A.** 4.3%

**Q.** O=C(Nc1ccc(S(=O)(=O)N2CCOCC2)cc1)c1ccc2ncsc2c1 was tested. Which inhibition did it give?
**A.** 16.7%

**Q.** Cc1ccccc1OCCC(=O)OCC(=O)NCCc1ccc(S(N)(=O)=O)cc1 was tested. Which inhibition did it give?
**A.** -20%

**Q.** COc1cccc(CNS(=O)(=O)c2ccc3c(c2)CC(C)N3C(C)=O)c1 (configuration not stated) was tested. Which inhibition did it give?
**A.** -5.54%

**Q.** Which inhibition does the source give for O=C(Cc1ccccc1)NCc1ccc(F)cc1 here?
**A.** 7.68%

**Q.** For CC(C)CN(C(=O)CSc1ncnc2sccc12)C1CCS(=O)(=O)C1 (configuration not stated), which inhibition is on record?
**A.** 6.11%

**Q.** With CCO[C@H]1OC(C(=O)N2CCOCC2)=C[C@@H](c2ccc3c(c2)OCO3)[C@@H]1CCCO as the molecule, how does the inhibition read?
**A.** 2.11%

**Q.** With CCc1nnc(NC(=O)CSc2nnc(Cc3ccccc3)n2-c2ccc(OC)cc2)s1 as the molecule, how does the inhibition read?
**A.** 0.9%

**Q.** For COc1ccccc1OCCNC(=O)C(CCSC)NC(=O)COc1ccccc1 (configuration not stated), which inhibition is on record?
**A.** 0.971%

**Q.** Cc1ccc(NC(=S)N(CCCN2CCC(C)CC2)Cc2ccco2)cc1 was tested. Which inhibition did it give?
**A.** 34.7% (active)

**Q.** With COc1cc(NC(=O)NCC2CCN(Cc3ccc(C)cc3)CC2)cc(OC)c1OC as the molecule, how does the inhibition read?
**A.** 33.3% (active)

**Q.** With Cc1ccc(CSc2ccc(S(=O)(=O)N3CCCCC3)cn2)cc1 as the molecule, how does the inhibition read?
**A.** -10.3%

**Q.** How did the inhibition turn out when CCCC(C)NC(=O)C1CCN(C(=O)C2CC(=O)N(c3ccc(C)cc3)C2)CC1 (configuration not stated) was run?
**A.** 33% (active)

**Q.** How did the inhibition turn out when Cn1c(=O)[nH]c(=O)c2c1nc(CN(Cc1ccccc1)Cc1ccccc1)n2CCN1CCOCC1 was run?
**A.** 10.3%

Source: PubChem BioAssay AID485344 (National Center for Advancing Translational Sciences (NCATS), 2010)
